This passage reports growth results from PubChem BioAssay (NCI).

About 83,000 compounds went through this panel and 20% of them were active in at least one assay; those are over-represented in the sample as a whole.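 Values shown are percent growth following 48 h exposure of cells in 96-well plates to a single concentration of compound; below 10 was considered active.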 A number with no mark means an inactive call. Calls of active or inactive are those of the source.

Common to all, as to assay: NCI-60 one-dose screen, 48 h (100 = growth as untreated, 0 = no growth, -100 = all killed)
In test [1] the test system is SK-MEL-2 melanoma. To be noted: 10 µM.
Test [2] relates to EKVX NSCLC. As to conditions: 10 µM.
For test [3], the system named is SN12C renal. As to conditions: 10 µM.
In test [4] the test system is TK-10 renal. As to conditions: 10 µM unless noted.
Test [5] deals with ACHN renal. To be noted: 10 µM.
The test system of test [6] is CAKI-1 renal. As to conditions: 10 µM.
Test [7] relates to A498 renal. To be noted: 10 µM.
The subject of test [8] is CCRF-CEM leukemia. As to conditions: 10 µM.
In test [9] the test system is MOLT-4 leukemia. As to conditions: 10 µM.

Consider `Cc1ccc(C)n1-c1ccsc1C(=O)NNC(=O)C(Cl)Cl`, for which the growth in [1] was 106%; in [2], 92.5%; in test [3], 98.6%; in test [4] it was 112%; in test [5] it was 104%; in test [6], 93.3%. Further, the figures for the growth in [7], in [8] and in [9] were 101%, 85.3% and 118%, respectively.
As for `CSc1[nH]c(=O)ncc1F`, the growth is 117% in [1]; 101% in test [2]; 101% in test [3]; 109% in [4]; 95% in test [5]; 91.5% in [6]. Moreover, the growth was 101% in test [7], 91.2% in test [8] and 117% in test [9].
As to `CCNCCCCNCCCCNCCCCNCCCCNCC`, the growth in test [1] was 97.1%; in test [2], 76.2%; in [3], 115%; in test [4], 63.6%; in [5] it was 80.4%; in test [6], 77.7%. The growth was 129% in test [7], 128% in [8] and 151% in test [9].
Take `CCc1nc(N)nc(N)c1-c1ccc(Cl)cc1`: the growth in [1] was 105%; in test [2], 74.9%; in [3], 64.7%; in [4] it was 104%; in [5], 40.9%; in test [6] it was 91.4%. Also, the growth was 87.7% in [7], 68.4% in [8] and 56.4% in [9].
`O=C(Cc1nc2ccc([N+](=O)[O-])cc2nc1CC(=O)c1ccccc1)c1ccccc1`: the growth in test [1] is 103%; in test [2], 55.8%; in test [3] it was 75%; in [4] it was 104%; in test [5], 57%; in [6], 62.9%. The growth in [7] is 132%; in test [8], 40.5%; in test [9], 54.2%.
Take `COc1ccc(-c2cc(-c3cc(-c4ccc(OC)cc4)nc(N)n3)nc(N)n2)cc1`: the growth in [1] was 115%; in [2] it was 92.1%; in [3], 93.8%; in [4], 102%; in test [5] it was 97.6%; in test [6], 91.9%. Also, the figures for the growth in [7], in [8] and in [9] were 94.1%, 76.7% and 112%, respectively.
Take `Cc1ccc(/C=C2\SC(=S)N(c3ccc(F)cc3)C2=O)o1`: the growth is 96.3% in test [1]; 82.4% in test [2]; 87% in test [3]; 102% in test [4]; 48.6% in test [5]; 54.9% in [6]. Besides, the growth in [7] is 112%; in test [8], 89.2%; in [9] it was 79.1%.
As to `CCS(=O)(=O)CCCl`, the growth in test [1] was 102%; in [2] it was 89.6%; in [3], 97.8%; in test [4] it was 96.5%; in [5], 97.3%; in test [6] it was 101%. The results for the growth in test [7], in [8] and in [9] were 129%, 63.6% and 89.5%, respectively.
For the compound `CCCCCCCCCCCCCC(=O)Oc1ccc[nH]c1=O`, the growth in test [1] was 115%; in test [2], 83.4%; in test [3], 98.1%; in [4], 84.2%; in test [5] it was 110%; in test [6] it was 84.5%. The growth in [7] was 94.5%; in test [8], 75.5%; in [9], 98.6%.
Consider `Nc1ncnc2[nH]ncc12`, for which the growth in [1] is -14.1% (active); in test [2], 30.4%; in test [3], 14%; in test [4], 1.19% (active); in [5], 8.29% (active); in [6], -9.29% (active). The growth in test [7] was 8.78% (active); in [8] it was 13.1%; in [9] it was 25.9%.
Regarding `Cc1cc2nc(CC(=O)c3ccccc3)c(=O)[nH]c2cc1C`, the growth was 102% in test [1]; 55.5% in [2]; 93.8% in [3]; 149% in test [4]; 93.8% in [5]; 76.2% in test [6]. Also, the growth in [7] is 127%; in test [8], 88.5%; in test [9] it was 89%.
Consider `COC(=O)c1cc(-c2ccc(Cl)c(Cl)c2)[nH]c(=O)c1C#N`, for which the growth is 120% in [1]; 94.4% in test [2]; 93.7% in test [3]; 103% in [4]; 94.8% in [5]; 87.5% in test [6]. Also, the growth is 125% in [7], 104% in [8] and 107% in [9].
On to `CCOC(=O)c1cc(/C=C/c2cccc(Cl)c2)on1`, for which the growth was 113% in test [1]; 75.4% in test [2]; 86.2% in test [3]; 111% in test [4]; 90.9% in [5]; 91.3% in [6]. Also, the figures for the growth in [7], in test [8] and in test [9] were 110%, 67% and 99.9%, respectively.
In the case of `CC(C)OC(C(=O)O)c1ccccc1` (stereo not drawn), the growth in [1] is 110%; in test [2], 108%; in test [3], 93.5%; in [4], 98.4%; in test [5], 97.2%; in test [6], 101%. Besides, the growth is 107% in [7], 91.9% in test [8] and 125% in test [9].
`COc1ccc2c(c1)CCc1c-2n[nH]c1-c1[nH]nc2c1CCc1cc(OC)ccc1-2`: the growth in test [1] was 61.7%; in [2], 59.8%; in test [3], 91.6%; in test [4] it was 109%; in [5], 57.8%; in test [6], 53.2%. Also, the growth in test [7] is 109%; in [8], 41.8%; in test [9] it was 50.4%.
Regarding `COC(=O)C(O)c1ccccc1` (stereo not drawn), the growth in test [1] was 103%; in [2], 119%; in test [3], 97%; in [4], 106%; in test [5], 100%; in test [6] it was 114%. For the same compound, the growth in [7] was 132%; in test [8], 98.1%; in [9], 105%.
As to `CC(=O)Cc1cc(-c2cc(CC(C)=O)[nH]n2)n[nH]1`, the growth in test [1] is 111%; in test [2], 89.8%; in test [3] it was 94.2%; in [4], 92.4%; in [5] it was 95.1%; in test [6], 87.7%. The growth in [7] was 99.3%; in test [8] it was 101%; in [9], 114%.
For the compound `CC(C)C1CCCCC1O` (stereo not drawn), the growth in [1] was 107%; in [2], 81.9%; in test [3], 102%; in test [4], 110%; in test [5] it was 93.5%; in test [6] it was 101%. Also, the growth in test [7] is 97.2%; in test [8], 99.3%; in test [9], 148%.
`O=C1NC(=O)C2C(=O)NC(=O)C1C21CCc2ccccc21` (stereo not drawn): the growth in [1] was 118%; in test [2], 90.1%; in test [3], 100%; in test [4], 145%; in test [5] it was 95.6%; in test [6], 77.7%. In addition, the figures for the growth in test [7], in [8] and in test [9] were 137%, 78.6% and 111%, respectively.
Take `COc1ccccc1NC(=O)C1=C(C)NC(C)=C(C(=O)Nc2ccccc2OC)C1c1cccc([N+](=O)[O-])c1`: the growth was 79.6% in test [1]; 44.1% in [2]; 68.4% in test [3]; 97.4% in [4]; 54.6% in test [5]; 50.1% in [6]. The growth was 128% in [7], 64.5% in test [8] and 37.4% in [9].
As for `O=C(Cc1nc2ccc([N+](=O)[O-])cc2nc1CC(=O)c1cccnc1)c1cccnc1`, the growth in [1] is 113%; in test [2], 63.2%; in test [3] it was 56.2%; in test [4] it was 75.5%; in test [5] it was 54.1%; in test [6] it was 81.5%. Further, the growth was 86.9% in test [7], 48.7% in test [8] and 80.8% in test [9].
For the compound `COC(=O)c1[nH]c(=O)c(C#N)c(C(=O)OC)c1C(=O)c1ccccc1`, the growth in [1] is 114%; in test [2] it was 91.4%; in test [3] it was 95%; in [4], 143%; in test [5], 98.1%; in test [6] it was 90%. Further, the growth is 113% in test [7], 105% in test [8] and 104% in test [9].
With `Cc1cc(C(C)(C)C)cc(C)c1Br`, the growth is 105% in test [1]; 100% in test [2]; 100% in test [3]; 113% in [4]; 104% in test [5]; 93.5% in [6]. In addition, the growth is 104% in [7], 92.2% in test [8] and 99% in test [9].
On to `OCCN(CCO)C(=S)S`, for which the growth was 121% in test [1]; 96.3% in test [2]; 102% in test [3]; 110% in test [4]; 109% in test [5]; 93.1% in test [6]. Also, the figures for the growth in test [7], in [8] and in [9] were 114%, 104% and 121%, respectively.
As for `CCCOC(=O)C(O)c1ccccc1` (stereo not drawn), the growth in [1] is 106%; in [2], 50.6%; in [3], 102%; in test [4], 106%; in test [5], 98.3%; in test [6] it was 96.3%. Besides, the figures for the growth in [7], in test [8] and in test [9] were 94.7%, 88.8% and 110%, respectively.
As for `OCCN1CCOCC1`, the growth in test [1] was 107%; in test [2], 116%; in [3], 97.5%; in test [4], 106%; in test [5] it was 101%; in [6], 132%. Further, the growth was 106% in test [7], 108% in [8] and 104% in test [9].
For `CCOC(=O)c1cc(/C=C/c2ccc(Cl)cc2Cl)on1`, the growth in test [1] is 109%; in [2], 45.2%; in test [3], 70.8%; in [4], 155%; in test [5] it was 2.04% (active); in test [6], 42.9%. The growth is 133% in test [7], 19% in [8] and 32.5% in test [9].
In the case of `CC(=O)CC(=O)N(C)C`, the growth in [1] is 106%; in [2] it was 93.5%; in [3], 97%; in [4] it was 98.4%; in test [5], 103%; in test [6], 88.3%. Also, the growth was 102% in test [7], 73.7% in test [8] and 120% in test [9].
As to `C=CCNc1ccccc1`, the growth in [1] is 95.5%; in test [2], 108%; in [3], 94.1%; in test [4], 95.7%; in test [5], 101%; in test [6], 114%. The growth in test [7] was 119%; in test [8] it was 93.6%; in test [9], 95.4%.
For `CCCC1(c2ccccc2)NC(=O)NC1=O` (stereo not drawn), the growth in test [1] was 103%; in [2], 118%; in test [3] it was 104%; in test [4], 95.2%; in [5], 103%; in test [6], 116%. The growth in test [7] is 121%; in test [8] it was 99.7%; in test [9], 123%.
For the compound `O=[N+]([O-])c1ccc(-c2noc(-c3cccs3)n2)cc1`, the growth in test [1] is 106%; in test [2], 66.1%; in test [3] it was 83.5%; in test [4], 101%; in [5], 60.2%; in test [6] it was 77.8%. Besides, the growth in [7] was 88.6%; in test [8], 93.6%; in test [9] it was 81.5%.
With `CC(=O)NC(N)=S`, the growth in test [1] is 111%; in [2], 118%; in test [3], 104%; in test [4] it was 100%; in test [5] it was 104%; in test [6], 100%. For the same compound, the growth was 112% in test [7], 86.7% in [8] and 77.4% in [9].
